For 32 molecules, Potency results are on record in PubChem BioAssay (Tox21).

Each structure is given as a SMILES string. Results filed as inconclusive are left out. Entries that show only a call come without a potency. Active and inactive are the calls of the source. Unless noted, calls follow the shape of the dose curve; as a rule, active = well fitted curve in the direction sought with a large enough effect in the repeat runs; inconclusive = weak or mixed curves; inactive = no such curve, though single readings can be large; an effect the other way counts as inactive or inconclusive. Non-standard residues stand in square brackets, D forms with d. Residues, ends and D or L forms follow the SMILES beside them. pGlu = O=C1CC[C@@H](C(=O)O)N1; Thz = O=C(O)[C@@H]1CSCN1

Androgen receptor (Homo sapiens), sequence (P10275 whole entry, looked up): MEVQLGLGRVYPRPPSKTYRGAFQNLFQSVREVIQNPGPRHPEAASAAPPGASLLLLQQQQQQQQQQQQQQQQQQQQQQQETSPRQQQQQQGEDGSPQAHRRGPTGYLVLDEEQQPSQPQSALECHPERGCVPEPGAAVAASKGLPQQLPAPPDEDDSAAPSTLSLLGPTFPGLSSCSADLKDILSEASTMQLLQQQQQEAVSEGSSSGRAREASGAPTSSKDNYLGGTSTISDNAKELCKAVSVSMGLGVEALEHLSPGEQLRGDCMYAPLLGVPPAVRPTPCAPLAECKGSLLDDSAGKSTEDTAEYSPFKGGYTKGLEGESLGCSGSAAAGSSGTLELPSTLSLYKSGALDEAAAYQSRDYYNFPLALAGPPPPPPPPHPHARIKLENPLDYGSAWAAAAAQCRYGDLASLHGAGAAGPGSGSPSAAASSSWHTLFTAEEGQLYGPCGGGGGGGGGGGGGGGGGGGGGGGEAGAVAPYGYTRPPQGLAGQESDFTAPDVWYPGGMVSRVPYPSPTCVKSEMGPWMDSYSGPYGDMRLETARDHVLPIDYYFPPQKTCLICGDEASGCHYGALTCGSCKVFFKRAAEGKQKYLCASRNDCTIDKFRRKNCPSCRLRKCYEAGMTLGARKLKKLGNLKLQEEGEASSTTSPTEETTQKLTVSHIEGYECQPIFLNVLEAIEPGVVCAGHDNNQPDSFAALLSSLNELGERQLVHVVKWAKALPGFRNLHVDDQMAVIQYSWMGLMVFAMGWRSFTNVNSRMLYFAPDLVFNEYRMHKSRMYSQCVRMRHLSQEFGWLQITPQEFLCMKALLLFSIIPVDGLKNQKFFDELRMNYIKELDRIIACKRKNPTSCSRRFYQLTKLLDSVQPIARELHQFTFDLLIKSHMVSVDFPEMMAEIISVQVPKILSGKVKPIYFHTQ

The target in one assay is Androgen receptor (Homo sapiens) (UniProt P10275). Nature of the assay: qHTS assay to identify small molecule agonists of the androgen receptor (AR) signaling pathway (AID 743036; active = well fitted activation curve with a large enough effect in the signal ratio in the repeat runs, with a control signal flat, not every such curve was filed as active; the % refers to the signal ratio). The conditions noted are these: HEK293 AR-UAS-bla GripTite, beta-lactamase FRET ratio, 16 h; series mostly up to 62.4 µM. The method in brief:
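Fluorescence from a beta-lactamase FRET substrate served as read-out in AR-UAS-bla GripTite HEK293 cells. Cells were treated with DMSO-dissolved compounds for 16 h at 37C, then with LiveBLAzer B/G substrate for 2 h at room temperature.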
On to `CN(C)CCCN1c2ccccc2C(C)(C)c2ccccc21`, for which the Potency entry was “inactive”.

Consider `CCC(Cc1c(I)cc(I)c(O)c1I)C(=O)O` (centres undefined), for which the Potency result is “inactive”.

Take `CCCCCCCCCCCCCC[n+]1ccc(C)cc1`: the Potency result is “inactive”.

In the case of `[O]=[Bi][O][Bi]=[O]`, the Potency result was “inactive”.

The target is the same in the next assay. The assay is described as follows: qHTS assay to identify small molecule agonists of the androgen receptor (AR) signaling pathway using the MDA cell line (AID 743040; also: nearly all actives have a fitted effect of over 20% in size). The conditions noted are these: MDA-kb2 AR-luc cells, MMTV luciferase, 16 h; series mostly up to 70.3 µM. In short, it runs like this:
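Testing was done with the MDA-kb2 AR-luc line, a human breast carcinoma stably transfected with MMTV-luciferase containing AR and GR response elements. Cells were exposed 16 h at 37C before ONE-Glo luminescence detection.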
On to `CN(C)c1ccc(C(=C2C=CC(=[N+](C)C)C=C2)c2c(O)c(S(=O)(=O)[O-])cc3cc(S(=O)(=O)O)ccc23)cc1`, for which the Potency result was “inactive”.

`CN(C)CCCN1c2ccccc2C(C)(C)c2ccccc21`: the Potency entry was “inactive”.

As for `OCCN1CCN(CC/C=C2/c3ccccc3Sc3ccc(Cl)cc32)CC1`, the Potency result was “inactive”.

Take `CCC(Cc1c(I)cc(I)c(O)c1I)C(=O)O` (centres undefined): the Potency result is “inactive”.

On to `CCCCCCCCCCCCCC[n+]1ccc(C)cc1`, for which the Potency result is “inactive”.

As for `[O]=[Bi][O][Bi]=[O]`, the Potency result is “inactive”.

Test system in another assay: not listed separately
The assay is described as follows: qHTS assay to identify small molecule antagonists of the androgen receptor (AR) signaling pathway using the MDA cell line - cell viability counter screen (AID 743041; also: nearly all actives have a fitted effect of over 45% in size; also: potency is read from the fitted curve at half-maximal effect). Conditions: MDA-kb2 viability, CellTiter-Fluor, 16 h, cells co-treated with R1881 androgen agonist; series mostly up to 70.3 µM. In short, it runs like this: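 Compound exposure lasted 16 h at 37C in MDA-kb2 AR-luc cells stimulated with R1881. Protease-based CellTiter-Fluor reagent was applied for the final 30 min and fluorescence measured.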
`CCCCCCCCCCCC(=O)OC[C@@H](O)C1OC[C@H](O)[C@H]1O` (some centres undefined): the Potency result is “inactive”.

As to `CNc1cc(OC)c(C(=O)N[C@H]2CCN(Cc3ccccc3)[C@H]2C)cc1Cl`, the Potency entry is “inactive”.

`O=C(O)c1cccc(/C=C2/C[C@@H]3[C@@H](/C=C/[C@@H](O)C4CCCCC4)[C@H](O)C[C@@H]3O2)c1`: the Potency entry was “inactive”.

Take `NCCCNCCCCNC(=O)C(O)NC(=O)CCCCCCN=C(N)N` (centres undefined): the Potency result was “inactive”.

Turning to `C=C[C@]1(C)C[C@@H](OC(=O)CSCCN(CC)CC)[C@]2(C)[C@H](C)CC[C@]3(CCC(=O)[C@H]32)[C@@H](C)[C@@H]1O`, the Potency entry was “inactive”.

With `CC(O)[C@@H]1NC(=O)[C@H](Cc2ccccc2)NC(=O)[C@H](C(C)O)NC(=O)[C@H](CCCCN)NC(=O)[C@H](Cc2c[nH]c3ccccc23)NC(=O)[C@H](Cc2ccccc2)NC(=O)[C@H](Cc2ccccc2)NC(=O)[C@H](CC(N)=O)NC(=O)[C@H](CCCCN)NC(=O)[C@@H](NC(=O)CNC(=O)[C@H](C)N)CSSC[C@@H](C(=O)O)NC(=O)[C@H](CO)NC1=O` (some centres undefined), the Potency entry is “inactive”.

Consider `O=C(CO)[C@@H](O)[C@H](O)[C@@H](O)C(=O)O`, for which the Potency entry is “inactive”.

In the case of `O=C(O)[C@H]1/C(=C/CO)O[C@@H]2CC(=O)N21`, the Potency result is “inactive”.

On to `NCCC(=O)[N-][C@@H](Cc1cnc[nH]1)C(=O)O.[Zn]`, for which the Potency result was “inactive”.

For the molecule `C[N@+]12CCCC[C@@H]1CCC(=C(c1cccs1)c1cccs1)C2`, the Potency was 26.6 µM (active).

With `CCCCC/C=C\C/C=C\C/C=C\CCCCC(=O)O`, the Potency result was “inactive”.

Consider `COc1ccc(/C=C/C(=O)OCCC(C)C)cc1`, for which the Potency result was “inactive”.

As for `CC(=O)[C@@]1(O)CC[C@H]2[C@@H]3C=C(Cl)C4=CC(=O)[C@@H]5C[C@@H]5[C@]4(C)[C@H]3CC[C@@]21C`, the Potency result is “inactive”.

Consider `O=C1CC[C@@H](C(=O)N2CSC[C@H]2C(=O)O)N1` ([pGlu]-[Thz]-OH), for which the Potency entry is “inactive”.

`CCCc1ccc(C(=O)O)cc1`: the Potency entry was “inactive”.

With `CCOc1cc(-c2nccc3cc(OC)c(OC)cc23)cc(OCC)c1OCC`, the Potency result was “inactive”.

Regarding `CCCCCCCCCCCCCCCC(=O)O[C@@H]1[C@@H](O)[C@@H](O)[C@@H]([C@H](NC(=O)[C@@H]2C[C@@H](CCC)CN2C)[C@H](C)Cl)O[C@@H]1SC`, the Potency entry was “inactive”.

Take `OCCN1CCN(CC/C=C2/c3ccccc3Sc3ccc(Cl)cc32)CC1`: the Potency entry is “inactive”.

Turning to `CCC(Cc1c(I)cc(I)c(O)c1I)C(=O)O` (centres undefined), the Potency result was “inactive”.

With `C[C@H]1C[C@H]2[C@@H]3CCC4=CC(=O)C=C[C@]4(C)[C@@]3(F)[C@@H](O)C[C@]2(C)[C@@]1(O)C(=O)CCl`, the Potency result is “inactive”.

Regarding `CN=C1C=CC(=C(c2ccc(N(C)C)cc2)c2ccc(N(C)C)cc2)C=C1`, the Potency is 7.5 µM (active).

Regarding `CC(=O)O[C@H]1C(=O)[C@@]2(C)[C@H]([C@H](OC(=O)c3ccccc3)[C@]3(O)C[C@H](OC(=O)[C@H](O)[C@@H](NC(=O)c4ccccc4)c4ccccc4)C(C)=C1C3(C)C)[C@]1(OC(C)=O)CO[C@@H]1C[C@@H]2O`, the Potency result is “inactive”.

As for `CC1(O)CCC(C(C)(C)O)CC1` (centres undefined), the Potency result was “inactive”.

Consider `CCOC(=O)COc1ccc2c(C)c(CCN(CC)CC)c(=O)oc2c1`, for which the Potency entry is “inactive”.

With `N[C@H](CCC(=O)O)C(=O)O`, the Potency entry was “inactive”.

Consider `CCN(CC)CCOc1ccccc1OC`, for which the Potency result was “inactive”.

In the case of `CC(C)C[C@H](NC(=O)[C@@H](Cc1c[nH]c2ccccc12)NC(=O)[C@H](Cc1ccc(O)cc1)NC(=O)[C@H](CO)NC(=O)[C@H](Cc1c[nH]c2ccccc12)NC(=O)[C@H](Cc1cnc[nH]1)NC(=O)[C@@H]1CCC(=O)N1)C(=O)N[C@@H](CCCN=C(N)N)C(=O)N1CCC[C@@H]1C(=O)NCC(N)=O`, the Potency entry was “inactive”.

For the molecule `[O]=[Bi][O][Bi]=[O]`, the Potency entry was “inactive”.

For the molecule `CC1(C)S[C@@H]2[C@H](NC(=O)[C@H](N)c3ccccc3)C(=O)N2[C@H]1C(=O)OCOC(=O)[C@@H]1N2C(=O)C[C@H]2S(=O)(=O)C1(C)C`, the Potency result was “inactive”.
